Measured values published in PubChem BioAssay.
The source made the active and inactive calls.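 The calls were made as follows, unless noted: active = compounds that lower viability of the colon cancer cells in the luminescence readout, with no numeric limit stated; inactive = the rest.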

Assays:
[1] = stimulators of nuclear beta-catenin in C2C12, primary screen, imaging, WNT3A-conditioned medium, mouse C2C12, NPC library (AID 1117326; in the data active = nuclear beta-catenin stimulation mostly above about 4.2%, no sharp cut-off; inactive = mostly below about 10%; also: reference of the scale not given here); details: stronger effect = higher value
[2] = stimulators of insulin release from INS-1E, primary screen, cell-based, 5 mM glucose, NPC library (AID 1117329;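 active = compound raises insulin release from rat beta cells at 5 mM glucose, no numeric limit stated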; also: reference of the scale not given here); details: rat INS-1E insulin secretion, at 10 µM, stronger effect = higher value
[3] = growth inhibition of GSK3B-pretreated HCT116 cells – cell-based, CellTiter-Glo, 0.2 to 20 µM (AID 1117336;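 active = compounds lowering colon cancer cell viability after pretreatment blocking the GSK3B kinase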); details: HCT116 viability after GSK3B inhibitor, at 20 µM, stronger effect = higher value
[4] = inhibition of endothelial tube formation, primary screen, imaging, VEGF stimulated, CD31 staining, tube area, NPC library (AID 1117340;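 active = compound that reduces growth-factor-driven endothelial tube area in a mixed cell culture, no cutoff stated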); details: VEGF-stimulated ADSC/ECFC co-culture, at 10 µM, stronger effect = higher value
[5] = glucagon-like peptide 1 release enhancers, primary assay, NCI-H716 cell line, NPC library (AID 1117341;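 active = compound raises GLP1 secretion from the human gut endocrine cells, with no numeric limit stated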; also: reference of the scale not given here); details: NCI-H716 cells, at 10 µM, stronger effect = higher value
[6] = HCT116 colon cancer cell growth inhibition, primary screen, CellTiter-Glo luminescence, NPC library (AID 1117342;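 active = compounds that lower survival of HCT116 colon cancer cells in the luminescence readout, no numeric limit stated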); details: at 20 µM (top of the series)
[7] = CellTiter-Glo luminescent readout of SW480 viability loss, NPC library primary (AID 1117343); details: CellTiter-Glo luminescence; at 20 µM (top of the series)
[8] = decreased DLD-1 cellular survival, CellTiter-Glo luminescent readout, NPC compound collection, primary HTS (AID 1117346;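 active = compounds that lower survival of DLD-1 colon cancer cells in the luminescence readout, no cutoff given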); details: DLD-1 viability, CellTiter-Glo luminescence; at 20 µM (top of the series)

| Structure (SMILES) | nuclear beta-catenin stimulation ([1]; at 10 µM) | nuclear beta-catenin stimulation ([1]; stimulation, at 2 µM) [%] | insulin secretion stimulation [2] | viability decrease [3] | tube area decrease [4] | GLP1 secretion stimulation [5] | inhibition of viability [6] | viability decrease (inhibition) [7] | viability decrease (inhibition) [8] |
| --- | --- | --- | --- | --- | --- | --- | --- | --- | --- |
| CCN(CC)Cc1nccn1-c1ccc([N+](=O)[O-])cc1C(=O)c1ccccc1Cl | -1.2% (inactive) | -0.2 | 7.4% (inactive) | -3% (inactive) | 2.7% (inactive) | -0.3% (inactive) | 28.5% (inactive) | 39.7% (inactive) | 0% (inactive) |
| N[C@@H](Cc1ccc(Oc2cc(I)c(O)c(I)c2)c(I)c1)C(=O)O | 0.6% (inactive) | -0.5 | 2.2% (inactive) | 48.2% (inactive) | 34.7% (inactive) | -3.9% (inactive) | 39.6% (inactive) | 36.1% (inactive) | -13.1% (inactive) |
| Nc1ccc(N)cc1 | -0.1% (inactive) | 0.8 | -3.1% (inactive) | -2.35% (inactive) | -29.4% (inactive) | 4.2% (inactive) | 51% (active) | 84.1% (active) | -15.2% (inactive) |
| Cc1ccc([N+](=O)[O-])[c]2c1[O][Hg]2 | 20.9% (active) | 66.9 | 87.1% (active) | 99.5% (active) | 105% (active) | 64.6% (active) | 100% (active) | 134% (active) | 103% (active) |
| CCC1(c2ccccc2)CCC(=O)NC1=O (stereo not given) | 0.3% (inactive) | 0.1 | -2.9% (inactive) | -12.8% (inactive) | -0.6% (inactive) | 2.8% (inactive) | -2.8% (inactive) | 49.4% (inactive) | 6.55% (inactive) |
| CCC(=O)O[C@@H]1C=C2CCC3C(CCC4(C)C3CC[C@@H]4OC(=O)CC)C2CC1 (stereo not given in full) | -0.9% (inactive) | 1.3 | 4.8% (inactive) | 7.6% (inactive) | -11.8% (inactive) | -4.4% (inactive) | 21.4% (inactive) | 13.2% (inactive) | 9.9% (inactive) |
| O=c1ccc2cc(O[C@@H]3O[C@H](CO)[C@H](O)[C@H](O)[C@H]3O)c(O)cc2o1 | -0.9% (inactive) | -0.5 | 5% (inactive) | -6.5% (inactive) | -14.5% (inactive) | -2.1% (inactive) | 8.5% (inactive) | 13.9% (inactive) | -0.6% (inactive) |
| CNC(C)Cc1ccccc1OC (stereo not given) | -0.4% (inactive) | 1.2 | 7.2% (inactive) | -1.3% (inactive) | -13.1% (inactive) | 0.2% (inactive) | 9.4% (inactive) | 41.8% (inactive) | 43.1% (inactive) |
| CCOC(=O)NC(C)(C)Cc1ccc(Cl)cc1 | 7.3% (inactive) | -2.9 | 2.1% (inactive) | 13.6% (inactive) | 65.4% (active) | -1.8% (inactive) | 61.4% (active) | 31.1% (inactive) | 3.85% (inactive) |
| Nc1ccc(Cl)cc1C(=O)c1ccccc1F | 2.3% (inactive) | 4.2 | 5% (inactive) | 23.5% (inactive) | 25.4% (inactive) | 21.1% (active) | 44.6% (inactive) | 61.9% (active) | 12.8% (inactive) |
| CC(Cc1ccccc1)N(C)Cc1ccco1 (stereo not given) | -0.5% (inactive) | 0.7 | 2.3% (inactive) | -12.2% (inactive) | 25.5% (inactive) | 0.1% (inactive) | 8.5% (inactive) | 4.3% (inactive) | -1.8% (inactive) |
| O=C(O)CCCCCCNC1c2ccccc2CCc2ccccc21 | -0.3% (inactive) | -1.4 | -0.2% (inactive) | -7.3% (inactive) | -4.7% (inactive) | 0.3% (inactive) | -9.4% (inactive) | 13.9% (inactive) | -13.1% (inactive) |
| COc1cccc(C(=O)CCN[C@@H](C)[C@H](O)c2ccccc2)c1 | 20.8% (inactive) | -0.6 | 8.8% (inactive) | -1.3% (inactive) | 42% (active) | 0.7% (inactive) | 2.3% (inactive) | 91.6% (active) | 75.9% (active) |
| CCC(CC)(CNC(=O)CCCO)c1cccc(OC)c1 | -1.1% (inactive) | -0.7 | 0.4% (inactive) | -15.7% (inactive) | 11.5% (inactive) | -1.4% (inactive) | -6.33% (inactive) | -5.8% (inactive) | -6.4% (inactive) |
| CC(Cc1ccc2c(c1)OCO2)NCC(O)c1ccc(O)c(O)c1 (stereo not given) | 2.6% (inactive) | -0.2 | 2.9% (inactive) | 38.3% (inactive) | 21.3% (inactive) | -2% (inactive) | 25.8% (inactive) | 40.4% (inactive) | 14.6% (inactive) |
